SW480 rereplic: A quantitative high throughput screen for small molecules that induce DNA re-replication in SW480 colon adenocarcinoma cells. SW480 DNA re-replication, Hoechst DNA content imaging, 48 h. Potency, µM (highest dose often 46.1 µM), for inactives: top-dose re-replication activation, hits mostly activators. actives 1.8% (n = 340,000). AID 624297, 2012; further: % of control where 0% means no effect; nearly all actives have a fitted effect of over 55% in size
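Quantitative HTS format with DMSO vehicle controls; 48 hr drug incubation at 37 C, then 40 min Hoechst staining and scanning imager measurement at 405 nm excitation.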
MCF10A rerep: A quantitative high throughput screen for small molecules that induce DNA re-replication in MCF 10a normal breast cells | MCF 10A DNA re-replication, Hoechst nuclear intensity, 48 h | Potency, µM (doses to about 46.1 µM), inactives show top-dose activity, positive = re-replication, actives largely listed as activators | actives 2.9% (n = 350,000); further: % of control where 0% means no effect; nearly all actives have a fitted effect of over 50% in size
ELG1 DNA repair: qHTS screen for small molecules that inhibit ELG1-dependent DNA repair in human embryonic kidney (HEK293T) cells expressing luciferase-tagged ELG1. actives 2.3% (n = 330,000). Potency, µM (top dose mostly 46.1 µM), inactives show at the highest dose activity change, negative = inhibition, actives largely listed as inhibitors. HEK293T ELG1-luciferase reporter, luminescence, 16 h; DNA damage induced by 5-fluorouridine; further: on the % scale 0 is the no-effect control and ±100 the full control effect; nearly all actives have a fitted effect of over 55% in size
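5-Fluorouridine DNA damage + compound/DMSO, 2,000 cells/well, 16 h, 37 °C/5% CO2. ONE-Glo, 30 min RT, luminescence. Readout = decrease in reporter signal.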
KB-V1 cytotox: qHTS assay for MDR1-selective chemotherapeutics: Primary screen using the drug-selected MDR subline cells KB-V1; KB-V1 MDR cells viability, CellTiter-Glo, 72 h; Potency, µM (top dose mostly 46.1 µM), hits mostly cytotoxic; actives 3.4% (n = 400,000); further: on the % scale 0 is the no-effect control and ±100 the full control effect; nearly all actives have a fitted effect of over 60% in size
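Cells of the MDR subline KB-V1 are plated, dosed with compound at multiple concentrations, and incubated 72 h at 37 degrees C; CellTiter-Glo is then added and luminescence read after 10 min.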
KB-3-1 tox: qHTS assay for MDR1-selective chemotherapeutics: Primary screen using the parental adenocarcinoma cell KB-3-1; KB-3-1 viability, CellTiter-Glo ATP luminescence, 72 h; Potency, µM (top dose mostly 46.1 µM), hits mostly cytotoxic; actives 1.4% (n = 400,000); further: on the % scale 0 is the no-effect control and ±100 the full control effect; nearly all actives have a fitted effect of over 60% in size
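Screening of KB-3-1 cells (DMEM, 10% FBS, phenol-red free) ran from lowest to highest compound concentration; after 72 h at 37 °C viability was read luminescently and curves fitted.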
* = called active by the depositor; i = inactive; ? = inconclusive; . = not tested or not shown; [ ] = remark or other dose. Most compounds without a hit are left out; they make up all but 8.1% or so of the library. The call rests on the fitted dose curve; in most records, active means well fitted curve in the direction sought with a large enough effect; inconclusive means small, poorly fitted or top-dose-only effect, or another doubt; inactive means no such curve, though single readings can be large; an effect the other way counts as inactive or inconclusive. Potency means the concentration at half of the fitted maximal effect.

SMILES | SW480 rereplic | MCF10A rerep | ELG1 DNA repair | KB-V1 cytotox | KB-3-1 tox
Cc1nn2c(-c3cccc(NC(=O)c4ccco4)c3)nnc2c2ccccc12 | 4.6% | ? | ? | i | i
Cc1cccc2c(=O)cc(C)n(CC(=O)N3CCCCC3)c12 | -3.8% | 3.1% | 0.5% | 16.4µM* | i
COc1ccc(Cn2c(CCC(=O)NCc3ccco3)nc3cccnc32)cc1 | -2.7% | -2.2% | 14.2% | 20.6µM* | i
CCOC(=O)C1=C(c2ccccc2)NC(SCC(=O)Nc2ccc(C)cc2)=C(C#N)C1c1ccco1 (stereo not drawn) | ? | 15.8% | . | ? | i
O=[N+]([O-])c1ccc(C2CCCC/C2=N\OCc2cccc(F)c2)c([N+](=O)[O-])c1 (stereo not drawn) | 0.6% | 20.9% | ? | 10.3µM* | i
CCn1cc([N+](=O)[O-])c(C(=O)Nc2ccn(Cc3ccccc3)n2)n1 | -6.0% | -3.6% | -8.4% | i | i
Cc1c(N=N/C(C(=O)Nc2ccccc2)=C(/O)c2ccccc2)c(=O)n(-c2ccccc2)n1C | 6.51µM* | -17.7% | ? | i | i
Cc1cc(/C=N/n2cnnc2)c(C)n1-c1ccc(OCc2ccc(Cl)cc2Cl)cc1 | 14.1% | 1.46µM* | ? | 5.17µM* | 7.31µM*
O=C(N/N=C/c1cccnc1)c1ccccc1OCc1ccc(Cl)cc1 | . | . | 23.1µM* | . | .
Cc1ccc(C2(C)NC(=O)N(CC(=O)Nc3ccc(-c4nc5ccc(C)cc5s4)cc3)C2=O)cc1 (stereo not drawn) | 635.8% | 18.4µM* | ? | i | i
Cc1nc2ccccc2cc1OCc1ccc(Cl)cc1 | 1.4% | ? | ? | 1.84µM* | 2.59µM*
O=S(=O)(c1ccc(Br)cc1Cl)N1CCN(CCO)CC1 | -7.1% | 6.4% | 12.4% | i | i
COc1cc(C(=O)NC2CCN(C)CC2)ccc1Nc1ncc2c(n1)N(CCc1ccccc1)CCC(=O)N2C | 0.206µM* | 9.2µM* | . | i | ?
CCCc1cc(=O)[nH]c(SCc2nc3ccccc3s2)n1 | -4.2% | 1.7% | 13.1% | ? | i
COC(=O)C1=CN(Cc2ccc(OC)cc2)C=C(C(=O)OC)C1c1ccsc1 | 23.1µM* | ? | ? | ? | i
CCOC(=O)N/N=C/c1cccc(Cl)c1Cl | -1.2% | 0.5% | ? | ? | i
CN(c1ccc(F)cc1)S(=O)(=O)N1CCCC(C(=O)NCCc2ccccc2)C1 (stereo not drawn) | . | . | . | i | i
COCCNC(=O)C(c1ccccc1C)N(C(=O)Cn1nnc2ccccc21)c1cccnc1 (stereo not drawn) | -0.1% | -0.8% | -9.3% | i | i
Cc1ccccc1-c1noc(CCC(=O)NCC2CCCO2)n1 (stereo not drawn) | -5.9% | -4.1% | 3.5% | i | i
Cc1ccc(C)c(CN2C(=O)N(c3cc(Cl)ccc3C)S(=O)(=O)c3ccccc32)c1 | . | . | . | i | i
COc1ccccc1N1CCN(C(=O)CCNC(=O)Cn2ccc3ccccc3c2=O)CC1 | -1.5% | 8.1% | 0.0% | i | i
COc1ccc(N2CCN(C(CNC(=O)C(=O)NCc3cccnc3)c3ccco3)CC2)cc1 (stereo not drawn) | 5.0% | 0.8% | ? | ? | i
CSc1ccc(/C=C/C(=O)c2ccc(NC(=O)Cc3ccccc3)cc2)cc1 | 18.4µM* | ? | 4.8% | ? | i
Cc1cc(C)c(NS(=O)(=O)c2cccc3cccnc23)c(C)c1 | 0.2% | 0.3% | -20.7% | i | i
O=C(Cc1ccccc1)Nc1cc2c(cc1Cl)OCCCO2 | 0.0% | 7.5% | ? | i | i
SMILES | SW480 rereplic | MCF10A rerep | ELG1 DNA repair | KB-V1 cytotox | KB-3-1 tox
Cc1ccc(S(=O)(=O)C(NC(=O)c2ccccc2)=C(Cl)Cl)cc1 | ? | 6.51µM* | . | ? | ?
CC(C)(C)NC(=O)C(c1ccco1)N(C(=O)Cn1nnc(-c2ccc(F)cc2)n1)c1ccccc1 (stereo not drawn) | -0.6% | -6.8% | . | 3.66µM* | ?
CCc1c(C)sc2nc3c(C(=O)N4CCOCC4)cc(C(=O)c4cc(F)ccc4O)cn3c(=O)c12 | -1.2%[1.84 µM] | ? | ? | i | i
O=C1C(N2CCOCC2)=C(n2nnc3ccccc32)C(=O)c2ccccc21 | ? | ? | 2.59µM* | 4.11µM* | i
CCCc1nc(SCc2cc(=O)c3ccc(C)c(C)c3[nH]2)n[nH]1 | . | . | . | i | i
CC(=O)C1=C(C)NC(SCC(=O)c2ccc(Cl)cc2)=C(C#N)C1c1ccco1 (stereo not drawn) | -4.1% | 12.5% | ? | 20.6µM* | i
N#C/C(=C\c1c(Oc2ccccc2F)nc2ccccn2c1=O)C(=O)NC1CCS(=O)(=O)C1 (stereo not drawn) | ? | 16.4µM* | -3.8% | i | i
COc1cc2c(NC3CCN(C(C)C)CC3)nc(N3CCCN(C)CC3)nc2cc1OCCCN(C)C | . | . | . | i | 2.31µM*
CC1CCN(CC(=O)N2CCN(c3ccccc3)CC2)CC1 | 1.1% | -9.9% | -4.3% | i | i
Fc1ccc(Nc2nc(N3CCOCC3)nc(N3CCOCC3)n2)cc1 | 12.7% | -0.9% | ? | i | i
CCOCC(=O)Nc1ccc2c(c1)OCCO2 | -8.1% | 3.1% | ? | i | i
Cn1c(=O)c2c(nc(NCCCN3CCOCC3)n2Cc2ccc(Cl)cc2)n(C)c1=O | 0.3% | -0.4% | -1.5% | i | i
COc1ccc(C)cc1NC(=O)CN1C(=O)COc2ccc(S(=O)(=O)N3CCC(C)CC3)cc21 | -6.6% | 7.4% | 6.2% | i | i
COc1cccc(COc2ccccc2C2Nc3ccc(Br)cc3C(=O)N2NC(=O)c2ccncc2)c1 (stereo not drawn) | ? | 22.0% | 7.3% | 8.2µM* | ?
CCNC(=S)NNC(=O)c1cc(Br)cs1 | 16.4µM* | 3.0% | 0.9% | i | i
O=C1C2C(C(=O)N1/N=C/c1ccc([N+](=O)[O-])o1)C1C=CC2C12CC2 (stereo not drawn) | ? | 16.4µM* | -5.9% | i | i
Cc1ccc(CCNC(=O)C(C)n2nc(C)c3c(C)n(-c4ccccc4)nc3c2=O)cc1 (stereo not drawn) | 0.1% | 0.0% | ? | i | i
O=C(COc1ccccc1)NCC(c1ccco1)N1CCN(c2ccccc2F)CC1 (stereo not drawn) | ? | 81.9% | -26.5% | 14.6µM* | ?
COc1ccccc1NC(=O)C(C)OC(=O)Cn1cnc2c1c(=O)n(C)c(=O)n2C (stereo not drawn) | -70.6% | -1.8% | 0.0% | i | i
COCCNC(=O)c1ccccc1NC(=O)Cc1ccccc1[N+](=O)[O-] | -6.4% | 1.9% | -11.9% | i | i
COc1ccc(C(=O)/C=C/c2ccc(O)cc2)cc1 | 16.0% | 16.0% | 9.5% | i | i
O=C(Nc1ccc2c(c1)OCO2)c1cnn2c(C(F)(F)F)cc(-c3ccco3)nc12 | -0.4% | -0.7% | ? | i | i

Screening data: PubChem BioAssay, National Center for Advancing Translational Sciences (NCATS)
